Assay results reported in the supplement of paper PMC11417369.
Whole data set: some 25,000 sequences, median “ln(normalized median fluorescence intensity)” near 7.1, cut for the highest 2% near 10. The full list was thinned out, with the highest values kept by preference.

tested on: PfSIP2 AP2 domain 1 (GST-tagged); experiment: gcPBM binding intensity (ln(normalized median fluorescence intensity)); higher = stronger DNA binding
In short: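 Binding of GST-tagged P. falciparum DNA-binding domains, expressed in E. coli and used at about 25 μg on average, was carried out for 1 h in 1× PBS containing 1% milk, 0.2 mg/ml BSA, 0.5% salmon testes DNA and 0.03% Triton X-100. The target was an Agilent 4 × 180k array of primer-extended double-stranded 36-bp intergenic genomic probes plus negative controls, read with Alexa488 anti-GST antibody at 488 nm. Binding intensity is the highest Masliner-normalised natural-log median intensity across replicate spots of either probe orientation.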

Row | Sequence | gcPBM binding intensity (ln)
1 | ATATATTTTTTTTCTTCACACACATGAATTATATAT [CACACA_site9053] | 7.45
2 | TAATATATGTATTGCACACCTATAACCATTATTTCT [CACACA_site1498] | 7.06
3 | CATAAATAAGCTTTAGTGCATTATATTTAAATTTTT | 7.29
4 | TAGGTACATAAATTGGTGCAAAGTGTACATATATAT | 9.97
5 | GATTCATCTAAACACCGTACATATTATATATATATA [XGTACX_site6030] | 9.22
6 | ATTTTTTTTTTTTTTTTAAGACAAACTCTTAATTTA [CACACA_negctrl_site1389] | 6.78
7 | GACAATATTAAAACATGTACATGCATTTTATGAATA [XGTACX_site553] | 7.05
8 | ATAATGAACAAAGTAGTGCACTTTCCTTATCTTTTC | 10.9
9 | AAATGTTGAAAAATATGTACATATTATATATATTAT [XGTACX_site1165] | 7.1
10 | TTTTTGAGTGCACATACACACAGACATACATTTAAA [CACACA_site5813] | 11.5
11 | AAAAAAAATTTAATTGCACACAGGAAAATATAATTT [CACACA_site3810] | 7.01
12 | TTTTTTTTTTTGTGAGTGCACGTATGAAGAGAAAAA | 10.8
13 | AGTACAGACATAGACACACACACACCCATAAAAAAA [CACACA_site1515] | 7.24
14 | TTTCTTTTTTTTTAATGTACTTTTTTTATAAAAGGT [XGTACX_site5688] | 7.27
15 | ATATTTTATATATTTGTGCACAATATTATAATATAT | 8.63
16 | ATACTAACATTTTTTTGTACATATAACTATAAAATA [XGTACX_site1033] | 7.32
17 | AATAAATATCAATACACACACACAAAAGTGAATAAA [CACACA_site3763] | 6.99
18 | ATTATGTACAAAATGGTGCAATATTATACATATATA [GTGCAC_site9468] | 10.4
19 | TATAACTTTTATAGGTGTACCCAATATTATATATAG [XGTACX_site7673] | 6.97
20 | TATGAAAAAATATATACACACATAATAAAGGTATAT [CACACA_site3737] | 6.9
21 | CTCATAGTTGGGTGCACACAAAAAATTAAAAAAATA [CACACA_site3032] | 12.3
22 | AAAATACACGCATACACACACACACCCACCCATATA [CACACA_site639] | 7.14
23 | TTATTATTATAAAATTGTACTTGGTATATTAACATA [XGTACX_site5829] | 6.98
24 | ATTATGCACGGACACACACACACACCCCTAAAAAAT [CACACA_site5426] | 7.88

Row | Sequence | gcPBM binding intensity (ln)
25 | TTTGAATCCTTATATACACACATTATGTAATATTAT [CACACA_site561] | 7.1
26 | ATCTTATATCGTAGAGATTTTTTTTTTTTTTCATTT [XGTACX_negctrl_site140] | 6.7
27 | AGACCTTTAATTTGTGTGCACATAATTAGTGTACAT [GTGCAC_site9434] | 8.49
28 | TCATTTTATTATTCTACACACTTATCTATAATTATA [CACACA_site34] | 7.2
29 | TTTTTATGGACTATGGTGCATTATATATAAATGAAA [GTGCAC_site9557] | 10.6
30 | AAAATTAATATCTTGGTGCATTTTTTAATATTATTA [GTGCAC_site9638] | 10
31 | GGTATTTATGGACGCGTGCACACACATATGAACAAA | 9.35
32 | TTTTTTTTTTTTTTTGTGCACAATTATTTCAATTTT [GTGCAC_site9884] | 8.88
33 | AGGAATATAAAGTGCACACATAATTTGGGGGCAAAA [CACACA_site258] | 11.7
34 | ATATATATATAATAAGTGCAAAAAAAAGAAAAAAAT | 8.48
35 | AATAAATAAATAAATAAATATATATATATATATATA [GTGCAC_negctrl_site224] | 9.48
36 | AATTATGCACAAATCACACATATAAAATAAAAAGTG [CACACA_site4474] | 7.87
37 | AAAATATAATATAATGCACACATAAAAAAAAAAAAA [CACACA_site7989] | 7.19
38 | TATAAACCCACCTACACACACAACGTAAATGCATTG [CACACA_site2238] | 7.01
39 | ATATACATATCAATGTAATATTATATACTTTTTTAG [CACACA_negctrl_site816] | 6.77
40 | TTTTTTTTTTTGTGGGTGCGTTTATAAAAACAGGAA | 11.1
41 | ATTTTTTATATTTAGTGTACATGTTTTAATTTATAA [XGTACX_site7512] | 7.29
42 | TAATTCTAAATAAATGTACACACAAAAATAAATGTA [CACACA_site8509] | 7.02
43 | TAGAAAAACATTACGTGTACCAAACATCCTAGCAAC [XGTACX_site4888] | 7.19
44 | TGATAAAATATTAAATTATTTCTTTATTTAAAGATT [CACACA_negctrl_site370] | 6.67
45 | TTTATTAATAAAAAGGTGCAATCAGGAAAAATTATC [GTGCAC_site9626] | 10.8
46 | ACATTGCACCCGTGCACACATAGAAAAATAATTCTT [CACACA_site409] | 12.2
47 | TAAACATAAATATGCACACATATACAGATATTCATA [CACACA_site5471] | 7.04
48 | AATTTATTTTTAAAAAGTACATACTTAAGAAAACGA [XGTACX_site3660] | 7.59

Row | Sequence | gcPBM binding intensity (ln)
49 | AAAAAAAAAAAAAAAGCACACACCAATGAGCAGCTT [CACACA_site1845] | 7.62
50 | ATGTATATAATATTATGTACATATATGAAATATTTT [XGTACX_site8168] | 7.02
51 | TATATATATGTGTTTACACACAATAATGAATTAAAA [CACACA_site4659] | 7.28
52 | ATATGTACGCAAGGTGCACACTGGTGCATTAAAAAA [CACACA_site1801] | 12.3
53 | TGCACGCACAGACACACACACAACTAAAAAATAATG [CACACA_site7250] | 7.33
54 | TTTGCACCGTTTAAGTGTACAGAATTATGACATATA [XGTACX_site6735] | 11.2
55 | ATGGTTATATTTGAAGTGCAAAAAAAAATATATGTA | 8.55
56 | AATAGTCGGGTGCATACACACCTTAAATATAATATA [CACACA_site8271] | 11.3
57 | TTTTTTTTTAAGTTTGCACACATGGAAGACAAAAAT [CACACA_site2505] | 7.96
58 | ATTTATTTTAAATAAGTGCAAAATGGTTATAAATAA | 8.23
59 | CTTTTAAATTATTTTTGTACATAATTATATATATAT [XGTACX_site4128] | 8.44
60 | AAATATATTTTACATTGTACATGAATAAACTATAAA [XGTACX_site2080] | 7.05
61 | TAAAAATATTTTCATTGTACATATATATAAATATAT [XGTACX_site1123] | 6.97
62 | TATATATATAAATGAATGCACTTTAGAAAAAAGTAC | 8.52
63 | TCTTATGAATATCCCCGTACACATATATTTCTTATA [XGTACX_site6877] | 7.22
64 | AACTCATAGGAGTGTGCACACAAAAAATTAAAAAAA [CACACA_site8996] | 9.24
65 | AATATATTTATGCTCATGCACTTTTTTTTTTTTTTT [GTGCAC_site9654] | 8.89
66 | TATGTGCACCCATATACACACACAAATACAATGATA [CACACA_site8295] | 12.3
67 | GTATGTAATATTTTAGTGCAAAAAAAAAAAAAAAAA [GTGCAC_site9790] | 8.3
68 | ATACGAAAAAATAGACGTACTATGAAATAATAATTT [XGTACX_site8387] | 6.87
69 | ATTATTAAAATGATATGTACGCACATAATATACATA [XGTACX_site3236] | 7.06
70 | GTACACCTATAATATACACACAACAAATATGCACAT [CACACA_site6603] | 8.84
71 | TACAGATACGGACACACACACACACCCAGACAAAAA [CACACA_site4432] | 7.54
72 | TTTTTTTTTATAAGGTGTACGTAAAATGTGTAGGTC [XGTACX_site3585] | 8.36

Row | Sequence | gcPBM binding intensity (ln)
73 | GTTATAAATGCATATACACACATACGTACATACATA [CACACA_site7655] | 7.4
74 | TTCGTATATTATTAATGTACATTATAAAATCAATAT [XGTACX_site5751] | 7.08
75 | TTTAAATACAGACATACACACATACACAGACATATA [CACACA_site4460] | 6.97
76 | TACGTCTTTTTTTTGGTGCATAATTTTTTTGTACAA | 10.9
77 | GAATAATATGGACATACACACATATACATACCTATA [CACACA_site7075] | 7.25
78 | CATTTTGTAAGATATGCACACATGGATCATATTTTA [CACACA_site423] | 6.94
79 | TTTGGAATATTAATTGTGCACTTAAAAAGTTAATTA | 10
80 | GCATATTTTATAATTTTACACACCATATAAAATAAT [CACACA_site8904] | 7.2
81 | TTTTTTTCTAATTATGCACACATATCAAAATATTCA [CACACA_site8886] | 10.3
82 | CTTTCATATGTTTTAACACACACGCATATATTATAG [CACACA_site7033] | 7.08
83 | TACCACATCGGTAAATGTACTTATAAAAAAAAAAAA [XGTACX_site3364] | 6.83
84 | TTTTTTATTTTGTGCACACACATAAAAATATATATA [CACACA_site761] | 9.42
85 | AAGGAGCCTATGAACACACACATGTACATATATTAA [CACACA_site4084] | 7.03
86 | ATAAGATAGGCATATACACACATTTATTTACAGATA [CACACA_site5754] | 6.87
87 | TTTGTTTTTCATAGTGCACACATAACCAAAAATAGT [CACACA_site9030] | 10.5
88 | AGGTATATATTACAAGTGCACTGTAAAATTAAAATT | 10.7
89 | ATATATATATATGTAGTGCATTTTATATATAATATT | 9.01
90 | GAAAAATATATTCTGGTGCATGAATAAAATCATAAA | 10.2
91 | GTATATGAATAATATTTTATGGTAATTTTTTTTTTT [XGTACX_negctrl_site512] | 6.91
92 | TCATAAACATTATGCACACAAAAATAAAAAAAAATA [CACACA_site1115] | 7.52
93 | AATATATTTTTTTTTTGTACATATTGTAAAATAATA [XGTACX_site6805] | 6.99
